Laboratory results from PubChem BioAssay (NCI).
Compounds without any hit were thinned out: in the full panel of roughly 79,000, 15% have a hit. No stated cut-off is given here; in the data, active means growth inhibition above about 70%; inactive means the rest.

Assays:
[1] = NCI Yeast Anticancer Drug Screen. Data for the rad52 strain (AID 147);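 further: 0% = growth of vehicle-treated control cultures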; details: S. cerevisiae rad52 mutant growth inhibition, hits give high values
In short: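 Measured: yeast growth inhibition. System: strain with a defined DNA damage repair alteration. Reference: vehicle-treated control cultures.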

[2] = NCI Yeast Anticancer Drug Screen. Data for the wt1 strain (AID 149);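 further: 0% = growth of vehicle-treated wt1 cultures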; details: S. cerevisiae wt1 strain (SPY 50644) growth inhibition, hits give high values
In short: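 Vehicle-normalised growth inhibition; strain wt1; compound exposure.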

[3] = NCI Yeast Anticancer Drug Screen. Data for the rad50EPP+ strain (AID 151);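 further: 0% = growth of vehicle-treated control cultures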; details: S. cerevisiae rad50 mutant strain, hits give high values
In short: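 One strain with a rad50 alteration (rad50EPP+) was compound-treated, its growth then compared to that of vehicle controls.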

[4] = NCI Yeast Anticancer Drug Screen. Data for the mgt1 strain (AID 153); details: S. cerevisiae mgt1 mutant growth inhibition, hits give high values
In short: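 After exposure of the mgt1 yeast mutant to compound, growth was measured and reported as inhibition compared with vehicle controls.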

[5] = NCI Yeast Anticancer Drug Screen. Data for the rad50 strain (AID 155);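 further: 0% = growth of vehicle-only cultures of the same strain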; details: S. cerevisiae rad50 strain growth inhibition, hits give high values
In short: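 A DNA repair-deficient yeast mutant serves as the test organism; compound-induced growth inhibition is calculated against vehicle-treated cells.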

[6] = NCI Yeast Anticancer Drug Screen. Data for the mec2-1 strain (AID 157); details: S. cerevisiae mec2-1 strain, hits give high values
In short: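 Test agents were screened against the mec2-1 yeast strain, with defined DNA repair or cell cycle alteration. Growth was scored as inhibition against vehicle-only controls.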

[7] = NCI Yeast Anticancer Drug Screen. Data for the rad14 strain (AID 159);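 further: 0% = growth of vehicle-treated control cultures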; details: S. cerevisiae rad14 strain growth inhibition, hits give high values
In short: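 Vehicle-treated cultures served as the baseline for growth inhibition of a DNA repair-mutant yeast strain exposed to each compound.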

[8] = NCI Yeast Anticancer Drug Screen. Data for the sgs1 mgt1 strain (AID 161);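 further: 0% = growth of cultures given vehicle only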; details: S. cerevisiae sgs1 mgt1 strain, hits give high values
In short: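 Mutant yeast exposed to compound; growth scored against vehicle-only wells.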

[9] = NCI Yeast Anticancer Drug Screen. Data for the CLN2oe strain (AID 163);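 further: 0% = growth of vehicle-only control cultures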; details: S. cerevisiae CLN2oe strain, hits give high values
In short: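 Here, growth inhibition in a cell-cycle-altered yeast strain after compound exposure was quantified against vehicle control growth.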

[10] = NCI Yeast Anticancer Drug Screen. Data for the cln2 rad14 strain (AID 165);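 further: 0% = growth equal to vehicle treated cultures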; details: S. cerevisiae cln2 rad14 strain, hits give high values
In short: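 Growth of compound-exposed yeast (cln2 rad14 genotype) measured and expressed as inhibition relative to vehicle.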

[11] = NCI Yeast Anticancer Drug Screen. Data for the bub3 strain (AID 167); details: S. cerevisiae bub3 mutant strain, hits give high values
In short: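 Inhibition values come from growth of compound-treated mutant yeast normalised to vehicle-treated controls.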

[12] = NCI Yeast Anticancer Drug Screen. Data for the wt2 strain (AID 169);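 further: 0% = growth of vehicle-treated yeast cultures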; details: S. cerevisiae wt2 strain growth inhibition, hits give high values
In short: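 Genetically defined yeast strains from a DNA-repair/cell-cycle panel were used. Compound-exposed yeast growth was measured, and the inhibition was calculated relative to vehicle treatment.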

[13] = NCI Yeast Anticancer Drug Screen. Data for the mlh1 strain (AID 171);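 further: 0% = growth of vehicle-treated control cultures of the same strain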; details: S. cerevisiae mlh1 strain growth inhibition, hits give high values
In short: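 Here the genetically defined yeast mutant is grown with each compound, and the extent to which its growth falls below that of vehicle-exposed cells is reported.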

[14] = NCI Yeast Anticancer Drug Screen. Data for the sgs1 strain (AID 173);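 further: 0% = growth of vehicle-only control cultures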; details: S. cerevisiae sgs1 mutant, hits give high values
In short: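 Relative growth inhibition, referenced to vehicle, was determined in a yeast strain with a defined alteration affecting DNA damage repair or cell cycle control after compound exposure.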

[15] = NCI Yeast Anticancer Drug Screen. Data for the mlh1 rad18 strain (AID 175); details: S. cerevisiae mlh1 rad18 strain growth inhibition, hits give high values
In short: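 In this whole-cell yeast screen, a strain with altered DNA damage repair is challenged with compound, and its growth is measured against matched vehicle-treated controls.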

[16] = at 5.0 µM (retest, dose inferred, filed as 0.5)
[17] = at 50.0 µM (retest, dose inferred, filed as 5.0)

Measured: growth inhibition

Cc1nn(-c2cc(Cl)ccc2[N+](=O)[O-])c(C)c1Cl
inactive: [1]; at 1.2 µM 1% | [1]; at 3.7 µM 3% | [1]; at 11.0 µM 2% | [1]; at 33.0 µM 3% | [1]; at 100.0 µM 2% | [2]; at 1.2 µM -1% | [2]; at 3.7 µM -1% | [2]; at 11.0 µM 1% | [2]; at 33.0 µM -1% | [2]; at 100.0 µM 2% | [3]; at 1.2 µM 4% | [3]; at 3.7 µM 8% | [3]; at 11.0 µM 14% | [3]; at 33.0 µM 19% | [3]; at 100.0 µM 10% | [4]; at 1.2 µM -2% | [4]; at 3.7 µM -2% | [4]; at 11.0 µM 4% | [4]; at 33.0 µM -8% | [4]; at 100.0 µM 7% | [5]; at 1.2 µM 0% | [5]; at 3.7 µM 1% | [5]; [16] -20% | [5]; at 11.0 µM -16% | [5]; at 33.0 µM 2% | [5]; [17] -9% | [5]; at 50.0 µM 50% | [5]; at 100.0 µM 2% | [6]; at 1.2 µM 7% | [6]; at 3.7 µM 0% | [6]; [16] -7% | [6]; at 11.0 µM 3% | [6]; at 33.0 µM 2% | [6]; [17] -18% | [6]; at 50.0 µM 54.1% | [6]; at 100.0 µM 4% | [7]; at 1.2 µM -1% | [7]; at 3.7 µM 0% | [7]; at 11.0 µM 4% | [7]; at 33.0 µM 2% | [7]; at 100.0 µM 3% | [8]; [16] -15% | [8]; [17] -10% | [8]; at 50.0 µM 43.6% | [9]; at 1.2 µM 1% | [9]; at 3.7 µM 2% | [9]; at 11.0 µM -2% | [9]; at 33.0 µM 4% | [9]; at 100.0 µM 5% | [10]; [16] 39% | [10]; [17] 4% | [10]; at 50.0 µM 26.1% | [11]; at 1.2 µM 1% | [11]; at 3.7 µM 7% | [11]; [16] -6% | [11]; at 11.0 µM 20% | [11]; at 33.0 µM 24% | [11]; [17] -6% | [11]; at 50.0 µM 64.2% | [11]; at 100.0 µM 16% | [12]; at 1.2 µM 0% | [12]; at 3.7 µM -1% | [12]; at 11.0 µM -1% | [12]; at 33.0 µM -1% | [12]; at 100.0 µM 0% | [13]; at 1.2 µM 0% | [13]; at 3.7 µM 2% | [13]; at 11.0 µM 3% | [13]; at 33.0 µM 1% | [13]; at 100.0 µM 3% | [14]; at 1.2 µM -1% | [14]; at 3.7 µM -2% | [14]; at 11.0 µM -1% | [14]; at 33.0 µM -1% | [14]; at 100.0 µM 2% | [15]; [16] -3% | [15]; [17] -9% | [15]; at 50.0 µM 15.2%
